According to PubChem BioAssay:
Inconclusive results are not listed. The source made the active and inactive calls.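 How the source made its calls, unless noted: active means response below a set limit, under 55% cells CD8-positive and vesicle-bound, and CD8 cells' 90th-percentile brightness under 279; inactive means the rest.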

Legend:
[1] = rapamycin-like changes in RPL19A-GFP expression – cell-based, S. cerevisiae, multiplex flow cytometry, primary screen (AID 1862; in the data active means percent of DMSO control GFP below about 86%;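 further: lower values mimic rapamycin by blocking the RPL19A rise seen in DMSO cells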); details: S. cerevisiae RPL19A-GFP strain, flow cytometry fluorescence, 3 h; at 10 µM; stronger effect = lower value
[2] = TOR pathway GLN3 branch reporter MEP2-GFP changes – S. cerevisiae, multiplex flow cytometry, primary screen (AID 1867;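 active means GFP response, as percent of the DMSO control, above the screen-wide mean plus 3 SD, about 139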;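 further: median GFP channel fluorescence of barcode-gated MEP2-GFP cells measured by flow cytometry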); details: S. cerevisiae MEP2-GFP strain, 3 h, at 10 µM, stronger effect = higher value, 100% means same as DMSO wells
[3] = TOR pathway RTG branch CIT2 reporter changes – S. cerevisiae, GFP fusion, multiplex flow cytometry, primary screen (AID 1870;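 active means percent response above a set limit, the screen-wide mean plus 3 SD, cut at about 130% in these data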;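 further: barcoded CIT2-GFP strain pooled with four other GFP strains with rapamycin as positive control; median GFP fluorescence per well over plate mean of DMSO wells so 100% = DMSO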); details: S. cerevisiae CIT2-GFP expression, 3 h, at 10 µM, stronger effect = higher value
[4] = TOR pathway LAP4-GFP level changes – S. cerevisiae, multiplex flow cytometry, primary screen (AID 1873;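 active means GFP signal, as percent of the solvent control, above the screen mean plus 3 SD, about 149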); details: S. cerevisiae LAP4-GFP expression, 3 h, at 10 µM, stronger effect = higher value
[5] = yeast AGP1-GFP level changes, GLN3 branch – cell-based, multiplex flow cytometry, S. cerevisiae, primary screen (AID 1887;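 active means GFP signal above the screen-wide mean plus 3 SD, that is over about 124.5% of the solvent control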;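 further: AGP1-GFP fusion strain of S. cerevisiae within a five-strain barcoded multiplex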); details: 3 h, at 10 µM, stronger effect = higher value
[6] = reduced mouse 2C T cell binding to pMHC/ICAM-1 vesicles – MLPCN validation set, flow cytometry, LFA-1/ICAM-1 modulator project, pilot screen (AID 2523); details: 2C mouse CD8+ T cells, at 7 µM, stronger effect = lower value; double positive events: measured here: CD8+/vesicle+ event percentage;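 on vesicle binding response: mean PE anti-B7-1 fluorescence of CD8+ cells relative to row control; 100% = QL9-loaded vesicles with DMSO vehicle in the same plate row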
[7] = target: Integrin beta-1 (Homo sapiens) + Integrin alpha-4 (Homo sapiens) (UniProt P13612+P05556); assay: alpha4beta1 integrin LIBS antibody binding reduction – U937 cells, HUTS-21 mAb, flow cytometry, validation set, VLA-4 allosteric modulator project, pilot screen (AID 2674;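 active means inhibition above 50%, about 3 SD of the validation set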;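 further: antibody binding induced by the VLA-4 ligand LDV present at three times its Kd; 0% = LDV ligand with antibody and no compound and 100% = antibody without LDV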); details: HUTS-21 LIBS mAb binding, at 6.7 µM, stronger effect = higher value, binding induced by LDV ligand
[8] = calorie-restriction mimetic ROS inhibitors, yeast – validation compound set, pilot screen (AID 2706;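 active means superoxide response below 65% of plate, a cut near 3 SD across the whole screen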;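 further: yeast exposed to compound for one week at 30 degrees C before staining; 100% = mean of all compound wells on the same plate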); details: S. cerevisiae aging, superoxide DHE fluorescence; at 10 µM; stronger effect = lower value
[9] = target: Beta-adrenergic receptor kinase 1 (Homo sapiens) (UniProt P25098); assay: GRK2 binders displacing RNA aptamer, biochemical, validation, human GRK2, bead flow cytometry (AID 488806;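 active means aptamer binding inhibition above 30%, about 3 SD of noise from non-fluorescent compounds; inactive means inhibition at or below 30%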); details: bead-bound GRK2, FAM-aptamer displacement, at 10 µM, stronger effect = higher value
[10] = target: Beta-2 adrenergic receptor (Homo sapiens) (UniProt P07550); assay: agonist-induced loss of surface beta2AR – cell-based, FAP fluorogen, flow cytometry, validation set, pilot screen (AID 504459;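 active means percent response above 42, roughly 3 SD of non-fluorescent test compounds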;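 further: agonist-driven loss of surface beta2AR via internalization measured by FAP dye flow cytometry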); details: Am2.2-beta2AR cells, at 10 µM, stronger effect = higher value
[11] = target: AP-2 complex subunit beta (Homo sapiens) (UniProt P63010); assay: beta-arrestin/AP2 interaction blockers – biochemical, validation set, GST-AP2 beads, flow cytometry, pilot screen (AID 504541;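 active means inhibition above 54%, about 3 SD of non-fluorescent compounds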;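 further: AP2 carries R879A mutation and is captured from E. coli lysate; bead-bound FITC arrestin peptide fluorescence measuring arrestin peptide binding to AP2; 0% = DMSO wells and 100% = excess unlabeled arrestin peptide control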); details: FITC arrestin peptide, at 10 µM, stronger effect = higher value, AP2 beta2 appendage fragment, R879A mutant
[12] = cytosolic pH regulators acting via V-ATPase – S. cerevisiae, pHLuorin, HTS validation (AID 504600; in the data active means response above about 15%;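 further: plate controls were DMSO for no effect and reference compound for full effect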); details: V-ATPase proton transport, at 10 µM, stronger effect = higher value
[13] = tested on: anti-desmoglein-3 scFv antibody binding to human DSG3; assay: blockers of pathogenic pemphigus antibody–desmoglein-3 binding – biochemical, validation compound set, bead-based, flow cytometry, pilot screen (AID 588368;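 active means binding below the plate cutoff, the plate median minus 3 SD, with a reading above zero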;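 further: signal is the median channel fluorescence of bead-bound GFP antibody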); details: Protein G beads, DSG3-Fc, scFv-GFP binding, at 10 µM, stronger effect = lower value
[14] = Nile Red efflux blockade in pump-expressing yeast – validation compound set, multiplex, phenotypic, pilot screen (AID 588506;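 active means efflux inhibition above 0.42, the validation set average plus 4 SD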;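 further: Nile Red retained in cells so higher fluorescence means more efflux inhibition; 0 = negative control wells and 1 = enniatin B 25 µM full block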); details: S. cerevisiae pump-expressing triplex, Nile Red efflux flow cytometry; at 10 µM; stronger effect = higher value; the pumps come from Candida albicans
[15] = target: ATP-binding cassette sub-family B member 6 (Homo sapiens) (UniProt Q9NP58); assay: blockers of ABCB6-driven porphyrin uptake – K562-ABCB6 cells, flow cytometry, validation set, pilot screen (AID 588550;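 active means inhibition above the screen-wide mean plus 3 SD, about 51%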;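 further: 0% = DMSO wells and 100% = benzethonium chloride 70 µM positive control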); details: K562-ABCB6 porphyrin accumulation, 1 h, at 10 µM, stronger effect = higher value
[16] = AML differentiation inducers, ER-HoxA9 marrow cells – cell-based, GFP/MAC1 double positive, flow cytometry, validation set, primary screen (AID 588685;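 active means differentiation response of at least 50%, scaled between solvent and reference control, from cells with both markers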;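 further: compound exposure lasts four days before antibody staining and flow analysis; 0% = DMSO wells and 100% = 5 µM fulvestrant positive control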); details: stronger effect = higher value, normalized: vehicle 0, fulvestrant 100

Sequence of ATP-binding cassette sub-family B member 6 (Homo sapiens) (Q9NP58 whole entry, looked up): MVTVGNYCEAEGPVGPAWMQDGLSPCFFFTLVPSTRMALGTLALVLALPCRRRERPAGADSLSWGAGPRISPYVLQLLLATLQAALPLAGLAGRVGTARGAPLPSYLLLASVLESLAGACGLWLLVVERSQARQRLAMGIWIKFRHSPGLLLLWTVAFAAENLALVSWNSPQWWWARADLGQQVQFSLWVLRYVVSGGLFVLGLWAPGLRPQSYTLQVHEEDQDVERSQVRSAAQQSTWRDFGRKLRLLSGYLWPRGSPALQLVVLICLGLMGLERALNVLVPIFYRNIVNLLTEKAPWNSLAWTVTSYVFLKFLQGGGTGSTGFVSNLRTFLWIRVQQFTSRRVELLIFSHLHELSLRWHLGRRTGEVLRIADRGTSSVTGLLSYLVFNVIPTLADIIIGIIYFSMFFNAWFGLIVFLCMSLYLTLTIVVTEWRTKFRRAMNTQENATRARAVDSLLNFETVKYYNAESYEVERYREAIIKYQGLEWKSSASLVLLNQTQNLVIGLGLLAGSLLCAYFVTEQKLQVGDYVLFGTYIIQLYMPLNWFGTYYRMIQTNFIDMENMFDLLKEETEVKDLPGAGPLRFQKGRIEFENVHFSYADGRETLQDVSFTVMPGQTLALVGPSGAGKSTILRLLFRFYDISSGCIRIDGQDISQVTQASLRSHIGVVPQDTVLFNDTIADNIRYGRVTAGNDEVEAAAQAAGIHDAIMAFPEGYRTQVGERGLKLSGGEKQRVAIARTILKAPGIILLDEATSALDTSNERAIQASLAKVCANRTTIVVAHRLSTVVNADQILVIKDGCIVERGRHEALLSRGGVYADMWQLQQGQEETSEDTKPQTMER
Sequence of Beta-2 adrenergic receptor (Homo sapiens) (P07550 whole entry, looked up): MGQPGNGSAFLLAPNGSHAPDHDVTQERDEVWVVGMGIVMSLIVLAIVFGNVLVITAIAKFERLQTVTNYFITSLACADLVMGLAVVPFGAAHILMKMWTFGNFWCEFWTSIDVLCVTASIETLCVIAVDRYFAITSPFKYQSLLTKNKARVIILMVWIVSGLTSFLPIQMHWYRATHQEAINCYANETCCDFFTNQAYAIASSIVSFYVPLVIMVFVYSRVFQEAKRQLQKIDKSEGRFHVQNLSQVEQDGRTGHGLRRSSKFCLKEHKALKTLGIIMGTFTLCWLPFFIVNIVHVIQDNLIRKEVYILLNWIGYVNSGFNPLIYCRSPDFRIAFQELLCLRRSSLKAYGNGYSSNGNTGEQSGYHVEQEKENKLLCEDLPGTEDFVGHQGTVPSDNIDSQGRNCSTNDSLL
Sequence of AP-2 complex subunit beta (Homo sapiens) (P63010 whole entry, looked up, the tested form may be a part, one chain of several): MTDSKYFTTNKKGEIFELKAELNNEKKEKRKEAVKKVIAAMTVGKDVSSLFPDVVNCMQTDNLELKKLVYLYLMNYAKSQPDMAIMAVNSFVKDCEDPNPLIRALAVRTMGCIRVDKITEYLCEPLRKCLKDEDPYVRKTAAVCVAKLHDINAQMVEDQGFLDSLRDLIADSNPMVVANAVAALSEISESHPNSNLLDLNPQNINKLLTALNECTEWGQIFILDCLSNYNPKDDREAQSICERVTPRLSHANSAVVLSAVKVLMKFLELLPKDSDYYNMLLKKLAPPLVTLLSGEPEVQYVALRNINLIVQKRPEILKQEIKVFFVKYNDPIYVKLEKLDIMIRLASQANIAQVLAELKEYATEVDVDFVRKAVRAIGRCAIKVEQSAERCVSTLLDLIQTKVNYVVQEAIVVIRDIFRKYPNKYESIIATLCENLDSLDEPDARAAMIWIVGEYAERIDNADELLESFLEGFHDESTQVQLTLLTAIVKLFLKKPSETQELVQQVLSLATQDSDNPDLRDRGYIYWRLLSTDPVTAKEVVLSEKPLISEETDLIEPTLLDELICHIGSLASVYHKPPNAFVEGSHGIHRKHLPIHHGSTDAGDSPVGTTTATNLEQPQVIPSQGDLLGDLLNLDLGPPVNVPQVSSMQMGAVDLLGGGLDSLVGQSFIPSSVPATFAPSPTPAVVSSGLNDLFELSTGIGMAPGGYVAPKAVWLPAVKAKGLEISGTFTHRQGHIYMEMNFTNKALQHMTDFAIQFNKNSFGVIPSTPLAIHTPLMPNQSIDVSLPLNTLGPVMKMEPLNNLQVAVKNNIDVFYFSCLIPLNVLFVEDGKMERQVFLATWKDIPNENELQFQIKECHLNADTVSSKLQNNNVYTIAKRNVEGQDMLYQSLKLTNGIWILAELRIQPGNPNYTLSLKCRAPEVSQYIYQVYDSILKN
Sequence of Beta-adrenergic receptor kinase 1 (Homo sapiens) (P25098 whole entry, looked up): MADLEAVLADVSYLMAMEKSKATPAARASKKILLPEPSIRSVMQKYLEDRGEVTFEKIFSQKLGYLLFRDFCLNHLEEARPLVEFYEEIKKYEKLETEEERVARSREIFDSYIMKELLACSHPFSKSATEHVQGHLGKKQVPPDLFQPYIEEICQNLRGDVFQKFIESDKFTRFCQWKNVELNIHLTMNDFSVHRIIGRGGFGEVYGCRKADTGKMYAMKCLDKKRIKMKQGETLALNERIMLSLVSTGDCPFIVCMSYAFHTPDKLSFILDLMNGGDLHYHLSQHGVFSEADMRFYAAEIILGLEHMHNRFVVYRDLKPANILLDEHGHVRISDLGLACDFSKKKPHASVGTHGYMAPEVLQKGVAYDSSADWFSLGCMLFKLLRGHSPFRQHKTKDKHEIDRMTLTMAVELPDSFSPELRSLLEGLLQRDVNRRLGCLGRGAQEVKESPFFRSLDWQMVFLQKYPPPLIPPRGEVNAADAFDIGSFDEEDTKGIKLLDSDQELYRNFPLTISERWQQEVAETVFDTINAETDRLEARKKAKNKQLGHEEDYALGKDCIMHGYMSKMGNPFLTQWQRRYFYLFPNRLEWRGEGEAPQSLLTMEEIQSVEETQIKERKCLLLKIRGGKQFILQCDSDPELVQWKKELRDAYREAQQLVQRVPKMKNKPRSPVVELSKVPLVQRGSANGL
Sequence of Integrin beta-1 (Homo sapiens) + Integrin alpha-4 (Homo sapiens) (P05556 whole entry, looked up): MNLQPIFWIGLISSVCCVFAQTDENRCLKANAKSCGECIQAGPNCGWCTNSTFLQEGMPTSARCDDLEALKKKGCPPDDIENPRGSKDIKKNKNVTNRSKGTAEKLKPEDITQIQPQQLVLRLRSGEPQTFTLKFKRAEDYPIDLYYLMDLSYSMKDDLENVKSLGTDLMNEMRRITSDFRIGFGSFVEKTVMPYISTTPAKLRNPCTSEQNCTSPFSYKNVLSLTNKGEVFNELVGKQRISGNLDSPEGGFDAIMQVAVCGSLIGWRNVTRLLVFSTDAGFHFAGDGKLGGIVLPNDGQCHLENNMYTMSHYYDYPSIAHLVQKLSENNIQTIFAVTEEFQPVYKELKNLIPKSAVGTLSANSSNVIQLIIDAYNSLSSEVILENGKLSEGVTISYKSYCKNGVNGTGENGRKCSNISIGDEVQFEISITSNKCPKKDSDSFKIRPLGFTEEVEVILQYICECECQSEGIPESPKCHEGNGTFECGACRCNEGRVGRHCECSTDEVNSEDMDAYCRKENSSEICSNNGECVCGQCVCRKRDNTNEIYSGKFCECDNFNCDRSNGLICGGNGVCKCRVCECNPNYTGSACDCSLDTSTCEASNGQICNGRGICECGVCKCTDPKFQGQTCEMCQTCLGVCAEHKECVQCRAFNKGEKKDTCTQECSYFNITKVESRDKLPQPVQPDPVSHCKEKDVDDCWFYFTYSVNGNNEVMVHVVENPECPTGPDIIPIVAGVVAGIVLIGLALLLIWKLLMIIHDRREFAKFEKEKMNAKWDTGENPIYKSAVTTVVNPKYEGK
Sequence of Integrin beta-1 (Homo sapiens) + Integrin alpha-4 (Homo sapiens) (P13612 whole entry, looked up): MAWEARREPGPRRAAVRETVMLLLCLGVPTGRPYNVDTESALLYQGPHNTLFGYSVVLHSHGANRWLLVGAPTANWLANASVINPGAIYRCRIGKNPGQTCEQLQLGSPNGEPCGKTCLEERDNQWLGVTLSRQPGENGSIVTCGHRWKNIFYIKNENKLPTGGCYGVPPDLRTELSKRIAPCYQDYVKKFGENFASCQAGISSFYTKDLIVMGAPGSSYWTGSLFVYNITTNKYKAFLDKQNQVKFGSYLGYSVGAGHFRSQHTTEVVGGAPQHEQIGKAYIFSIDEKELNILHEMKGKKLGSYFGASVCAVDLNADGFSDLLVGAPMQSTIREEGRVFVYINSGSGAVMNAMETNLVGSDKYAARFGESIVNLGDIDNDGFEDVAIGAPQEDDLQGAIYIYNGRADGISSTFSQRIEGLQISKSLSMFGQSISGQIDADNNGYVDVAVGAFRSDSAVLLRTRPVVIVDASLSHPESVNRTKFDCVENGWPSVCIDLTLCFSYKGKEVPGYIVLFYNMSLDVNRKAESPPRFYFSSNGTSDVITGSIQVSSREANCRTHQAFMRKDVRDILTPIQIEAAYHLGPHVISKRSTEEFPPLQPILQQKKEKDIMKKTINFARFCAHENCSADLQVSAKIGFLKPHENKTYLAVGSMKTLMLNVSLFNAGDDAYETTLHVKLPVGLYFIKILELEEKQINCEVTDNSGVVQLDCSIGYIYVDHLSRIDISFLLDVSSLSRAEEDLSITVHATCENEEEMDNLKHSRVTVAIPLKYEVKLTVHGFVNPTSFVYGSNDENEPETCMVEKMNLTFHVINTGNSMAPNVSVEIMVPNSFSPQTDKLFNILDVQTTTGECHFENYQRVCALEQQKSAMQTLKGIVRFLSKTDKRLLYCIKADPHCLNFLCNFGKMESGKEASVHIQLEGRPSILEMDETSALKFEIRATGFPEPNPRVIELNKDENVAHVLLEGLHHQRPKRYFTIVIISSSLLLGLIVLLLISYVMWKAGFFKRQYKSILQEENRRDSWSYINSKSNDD

O=C(CCC1CCCN(C(=O)c2ccsc2)C1)NCc1ccc(F)c(F)c1 (stereo not drawn)
62.4%: double positive events [6]
inactive: percent of DMSO control GFP [1] 99% | GFP response vs DMSO [2] 103% | percent response of DMSO control [3] 94.2% | GFP response vs DMSO [4] 103% | GFP response, % of DMSO [5] 98.9% | vesicle binding response [6] 183% | inhibition [7] -9.79% | superoxide response (% of plate) [8] 102% | aptamer binding inhibition [9] -2% | response [10] -9.44% | inhibition [11] -6.99% | response [12] 1.61% | binding (% of control) [13] 104% | efflux inhibition (fraction of control) [14] 0.08 | inhibition [15] -8% | differentiation response [16] 8.06%

CN1C(=O)NC(c2ccc(O)cc2)C2=C1CN(c1cccc3ccccc13)C2=O (stereo not drawn)
64%: double positive events [6]
inactive: percent of DMSO control GFP [1] 102% | GFP response vs DMSO [2] 107% | percent response of DMSO control [3] 106% | GFP response vs DMSO [4] 94% | GFP response, % of DMSO [5] 100% | vesicle binding response [6] 229% | inhibition [7] -1.49% | superoxide response (% of plate) [8] 94.5% | aptamer binding inhibition [9] 0% | response [10] -19.6% | inhibition [11] 3.73% | response [12] -0.13% | binding (% of control) [13] 99.8% | efflux inhibition (fraction of control) [14] -0.23 | inhibition [15] -6% | differentiation response [16] 7.09%

CCCCOc1ccc(CC(=O)NO)cc1
48.1%: double positive events [6]
inactive: percent of DMSO control GFP [1] 87.8% | GFP response vs DMSO [2] 113% | percent response of DMSO control [3] 106% | GFP response vs DMSO [4] 75.9% | GFP response, % of DMSO [5] 75% | vesicle binding response [6] 214% | inhibition [7] -3.24% | superoxide response (% of plate) [8] 121% | aptamer binding inhibition [9] -2% | response [10] -26.1% | inhibition [11] 3.29% | response [12] 1.03% | binding (% of control) [13] 104% | efflux inhibition (fraction of control) [14] 0.09 | inhibition [15] 9% | differentiation response [16] 2.46%

Cc1ccc(CN2CCN(CCCc3ccccc3)CC2CCO)cc1 (stereo not drawn)
inactive: percent of DMSO control GFP [1] 103% | GFP response vs DMSO [2] 104% | percent response of DMSO control [3] 106% | GFP response vs DMSO [4] 97.3% | GFP response, % of DMSO [5] 104% | vesicle binding response [6] 219% | inhibition [7] 7.85% | superoxide response (% of plate) [8] 106% | aptamer binding inhibition [9] 1% | response [10] 9.66% | inhibition [11] 30.3% | response [12] -5.49% | binding (% of control) [13] 102% | efflux inhibition (fraction of control) [14] -0.01 | inhibition [15] -8% | differentiation response [16] 10%
62.7%: double positive events [6]

N#CCC(N)=C(C#N)C#N
60.1%: double positive events [6]
inactive: percent of DMSO control GFP [1] 91.5% | GFP response vs DMSO [2] 120% | percent response of DMSO control [3] 111% | GFP response vs DMSO [4] 82.5% | GFP response, % of DMSO [5] 91.7% | vesicle binding response [6] 188% | inhibition [7] -4.21% | superoxide response (% of plate) [8] 108% | aptamer binding inhibition [9] 9% | response [10] -2.94% | inhibition [11] -8.05% | response [12] 1.3% | binding (% of control) [13] 101% | efflux inhibition (fraction of control) [14] -0.02 | inhibition [15] -45% | differentiation response [16] -5.73%

COc1ccc2[nH]c(CN3CCN(CC(C)C)C(CCO)C3)c(C)c2c1 (stereo not drawn)
inactive: percent of DMSO control GFP [1] 98.8% | GFP response vs DMSO [2] 105% | percent response of DMSO control [3] 94.8% | GFP response vs DMSO [4] 105% | GFP response, % of DMSO [5] 98% | vesicle binding response [6] 231% | inhibition [7] -3.16% | superoxide response (% of plate) [8] 95.8% | aptamer binding inhibition [9] 3% | response [10] -3.42% | inhibition [11] -1.65% | response [12] 2.28% | binding (% of control) [13] 97.4% | efflux inhibition (fraction of control) [14] -0.06 | inhibition [15] 6% | differentiation response [16] -4%
61.7%: double positive events [6]

Cc1cccc(CN2CCN(C(c3ccccc3)c3ccc(Cl)cc3)CC2)c1 (stereo not drawn)
inactive: percent of DMSO control GFP [1] 97.7% | GFP response vs DMSO [2] 104% | percent response of DMSO control [3] 98.2% | GFP response vs DMSO [4] 99.4% | GFP response, % of DMSO [5] 96.9% | vesicle binding response [6] 227% | inhibition [7] -6.04% | superoxide response (% of plate) [8] 99.2% | aptamer binding inhibition [9] 2% | response [10] 8.57% | inhibition [11] 35.5% | response [12] 0.49% | binding (% of control) [13] 105% | inhibition [15] -1% | differentiation response [16] 26.3%
62.4%: double positive events [6]
active: efflux inhibition (fraction of control) [14] 0.46

CN(C(=O)C(Cl)Cl)c1ccc(OC(=O)c2ccco2)cc1
inactive: percent of DMSO control GFP [1] 99% | GFP response vs DMSO [2] 105% | percent response of DMSO control [3] 97.8% | GFP response vs DMSO [4] 98% | GFP response, % of DMSO [5] 96.8% | vesicle binding response [6] 90.2% | inhibition [7] -1.49% | superoxide response (% of plate) [8] 94% | aptamer binding inhibition [9] 4% | response [10] 5.41% | inhibition [11] 15.3% | response [12] -0.32% | binding (% of control) [13] 99% | efflux inhibition (fraction of control) [14] -0.04 | inhibition [15] 7% | differentiation response [16] -3.67%
59.3%: double positive events [6]

Cc1ncc(CN2CCC(CO)(CCc3ccccc3)CC2)s1
inactive: percent of DMSO control GFP [1] 101% | GFP response vs DMSO [2] 111% | percent response of DMSO control [3] 104% | GFP response vs DMSO [4] 102% | GFP response, % of DMSO [5] 110% | vesicle binding response [6] 98.1% | inhibition [7] 6.95% | superoxide response (% of plate) [8] 97.2% | aptamer binding inhibition [9] 2% | response [10] -0.43% | inhibition [11] -1.19% | response [12] 0.58% | binding (% of control) [13] 107% | efflux inhibition (fraction of control) [14] -0.07 | inhibition [15] 6% | differentiation response [16] -1.65%
62.3%: double positive events [6]
